PubChem BioAssay (NCI)
The panel holds about 83,000 compounds, 20% with a hit somewhere; the sample as a whole holds those more often.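 For each line, cells grew in 96-well plates with the test compound present at a single concentration for 48 hours.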 Activity calls are given as the source filed them. How the source made its calls: active means growth percent below 10; inactive means the rest.

Experiments:
Experiment in all cases: NCI-60 one-dose screen, 48 h (100 = growth as untreated, 0 = no growth, -100 = all killed)
Settings in all cases: 10 µM
HCT-15 colon = test system: HCT-15 colon
HT29 colon = test system: HT29 colon
SNB-75 CNS = test system: SNB-75 CNS
SNB-19 CNS = test system: SNB-19 CNS
U251 CNS = test system: U251 CNS
PC-3 prostate = test system: PC-3 prostate
SK-MEL-5 melanoma = test system: SK-MEL-5 melanoma
UACC-62 melanoma = test system: UACC-62 melanoma
LOX IMVI melanoma = test system: LOX IMVI melanoma
SK-MEL-28 melanoma = test system: SK-MEL-28 melanoma

Measured: growth

COc1cccc2nc(Nc3cccc(NC(=O)c4ccc(CN5CCCN(C)CC5)c(C(F)(F)F)c4)c3)ccc12
active: HCT-15 colon -100% | HT29 colon -72% | SNB-75 CNS -84.5% | SNB-19 CNS -99.3% | U251 CNS -55.6% | PC-3 prostate -69.8% | SK-MEL-5 melanoma -96.9% | UACC-62 melanoma -74.1% | LOX IMVI melanoma -98.8% | SK-MEL-28 melanoma -100%

CC(C)Sc1nc(NC2CC2)c(C#N)c(-c2ccccc2)n1
inactive: HCT-15 colon 101% | HT29 colon 87.3% | SNB-75 CNS 81.3% | SNB-19 CNS 25.7% | U251 CNS 50.6% | PC-3 prostate 83% | SK-MEL-5 melanoma 93.1% | UACC-62 melanoma 87.1% | LOX IMVI melanoma 80.2% | SK-MEL-28 melanoma 110%

CCCS(=O)(=O)c1oc(-c2ccc(F)cc2)nc1S(=O)(=O)c1ccc(F)cc1
active: HCT-15 colon -81.3% | HT29 colon -69.6% | LOX IMVI melanoma -100% | SK-MEL-28 melanoma -98.7%
inactive: SNB-75 CNS 53.4% | SNB-19 CNS 82.6% | U251 CNS 31.7% | PC-3 prostate 80.7% | SK-MEL-5 melanoma 41.8% | UACC-62 melanoma 22%

O=C(NCCCCC(c1ccc(F)cc1)c1ccc(F)cc1)NCCCc1cccnc1
inactive: HCT-15 colon 14% | HT29 colon 14.4% | SNB-75 CNS 53% | SNB-19 CNS 24.5% | U251 CNS 26.4% | PC-3 prostate 11.5% | UACC-62 melanoma 41.6% | LOX IMVI melanoma 42.5% | SK-MEL-28 melanoma 20.8%
active: SK-MEL-5 melanoma -90.5%

CC1=C2C(=C[C@@](C)(CO)[C@@H]2O)/C(=N\N)[C@](C)(O)C12CC2
active: HCT-15 colon -17.1% | HT29 colon -11% | SNB-75 CNS -85.1% | SNB-19 CNS -16% | PC-3 prostate 6.9% | SK-MEL-5 melanoma -61.1% | UACC-62 melanoma -81.7% | LOX IMVI melanoma -64.3% | SK-MEL-28 melanoma -67.2%
inactive: U251 CNS 12%

O=C(Nc1nc2ccc([N+](=O)[O-])cc2s1)Nc1ccccc1I
active: HCT-15 colon 1.19% | HT29 colon 1.95% | SNB-75 CNS -1.46% | U251 CNS 2.73% | PC-3 prostate 9.44% | SK-MEL-5 melanoma -78.5% | UACC-62 melanoma 3.63% | LOX IMVI melanoma 9.2%
inactive: SNB-19 CNS 10.5% | SK-MEL-28 melanoma 15.8%

CCOc1ccc2ncc(C#Cc3cncc(C(=O)Nc4ccc(CN5CCN(C)CC5)c(C(F)(F)F)c4)c3)n2n1
active: HCT-15 colon -86.1% | HT29 colon -51% | SNB-75 CNS -88.8% | SNB-19 CNS -63.3% | U251 CNS -41.5% | PC-3 prostate -34.9% | SK-MEL-5 melanoma -83.4% | UACC-62 melanoma -71.3% | LOX IMVI melanoma -80% | SK-MEL-28 melanoma -83.1%

O=C(Nc1ccc(Cl)c(C(F)(F)F)c1)c1cncc(C#Cc2cnc3ccc(N4CCOCC4)nn23)c1
inactive: HCT-15 colon 15.8% | U251 CNS 20.2% | PC-3 prostate 23.4%
active: HT29 colon 8.82% | SNB-75 CNS -1.28% | SNB-19 CNS -10.8% | SK-MEL-5 melanoma 4.01% | UACC-62 melanoma -10.3% | LOX IMVI melanoma -48.9% | SK-MEL-28 melanoma 0.817%

CC(=O)Oc1ccccc1C(=O)Oc1ccc(C(=O)/C=C/c2ccncc2)cc1
inactive: HT29 colon 22% | SNB-75 CNS 102% | SNB-19 CNS 47.2% | U251 CNS 14.7% | PC-3 prostate 54.7% | SK-MEL-5 melanoma 71.2% | UACC-62 melanoma 50.6% | SK-MEL-28 melanoma 68.8%
active: HCT-15 colon -4.84% | LOX IMVI melanoma -44.2%

Cc1ccc(-c2nc3ccc(C(=O)N=Nc4c(O)[nH]c5ccc(Br)cc45)cc3[nH]2)cc1
active: U251 CNS -76% | LOX IMVI melanoma -27.8%
inactive: HCT-15 colon 96.6% | HT29 colon 47.9% | SNB-75 CNS 107% | SNB-19 CNS 46.1% | PC-3 prostate 62.6% | SK-MEL-5 melanoma 84.1% | UACC-62 melanoma 98% | SK-MEL-28 melanoma 99.3%

CN1CCN(c2ccc(Nc3nc(NCCCNC(=O)c4ccccc4)c4sccc4n3)cc2)CC1
inactive: HCT-15 colon 12.3% | HT29 colon 14.6% | SNB-75 CNS 110% | SNB-19 CNS 95.5% | U251 CNS 22.8% | PC-3 prostate 56.8% | SK-MEL-5 melanoma 64.9% | UACC-62 melanoma 84.6% | LOX IMVI melanoma 16% | SK-MEL-28 melanoma 73.3%

CC(C)C1=C[C@@]23CC[C@@H]4[C@](C)(CCC[C@]4(C)C(=O)NCc4ccccc4)[C@H]2C[C@@H]1[C@H]1C(=O)OC(=O)[C@H]13
active: HCT-15 colon 9.01% | LOX IMVI melanoma -8.46%
inactive: HT29 colon 18.8% | SNB-75 CNS 69.6% | SNB-19 CNS 37.9% | U251 CNS 25.1% | PC-3 prostate 33.3% | SK-MEL-5 melanoma 72.2% | UACC-62 melanoma 50.2% | SK-MEL-28 melanoma 68.1%

Cc1nc2c(cnn2-c2ccccc2)c(=O)n1-c1ccc(NC(=O)c2ccc(F)cc2)cc1
active: SK-MEL-5 melanoma -15.4%
inactive: HCT-15 colon 66.1% | HT29 colon 63.5% | SNB-75 CNS 64.5% | SNB-19 CNS 80.4% | U251 CNS 81.1% | PC-3 prostate 53.1% | UACC-62 melanoma 63.1% | LOX IMVI melanoma 61.8% | SK-MEL-28 melanoma 83.8%

O=c1oc2ccc(-c3ccc(F)cc3F)cc2c(=O)n1-c1ccc(F)cc1
inactive: HT29 colon 59.6% | SNB-19 CNS 13.3% | U251 CNS 18%
active: HCT-15 colon 5.32% | SNB-75 CNS -14% | PC-3 prostate 0.638% | SK-MEL-5 melanoma -77.9% | UACC-62 melanoma -50.2% | LOX IMVI melanoma 1.46% | SK-MEL-28 melanoma -0.667%

O=C1N/C(=N\c2nccs2)S/C1=C\c1cccs1
active: SK-MEL-5 melanoma -76.9% | UACC-62 melanoma -18.9% | LOX IMVI melanoma 8.62%
inactive: HCT-15 colon 17.4% | HT29 colon 39.6% | SNB-75 CNS 69.6% | SNB-19 CNS 30.6% | U251 CNS 29.5% | PC-3 prostate 41.3% | SK-MEL-28 melanoma 14.6%

O=C(NO)c1ccc(-c2nc3ccc4[nH]ncc4c3c3c2CCCC3)cc1
inactive: PC-3 prostate 15.8%
active: HCT-15 colon -11% | HT29 colon 6.1% | SNB-75 CNS -77.1% | SNB-19 CNS -19.4% | U251 CNS -39.1% | SK-MEL-5 melanoma -88.9% | UACC-62 melanoma -65.8% | LOX IMVI melanoma -90.6% | SK-MEL-28 melanoma -55%

COc1ccc2nc(Nc3cccc(NC(=O)c4ccc(CN5CCN(C)CC5)c(C(F)(F)F)c4)c3)ccc2c1
active: HCT-15 colon -83.4% | HT29 colon -73.9% | SNB-75 CNS -39.5% | SNB-19 CNS -96.8% | U251 CNS -77.5% | PC-3 prostate -8.06% | SK-MEL-5 melanoma -100% | UACC-62 melanoma -93% | LOX IMVI melanoma -100% | SK-MEL-28 melanoma -96.9%

COc1ccc(C(=O)Nc2ccc(-c3ccc4c(c3)NC(=O)/C4=C\c3ccc[nH]3)cc2)cc1
inactive: HCT-15 colon 15.2% | HT29 colon 15.6% | SNB-19 CNS 60.8% | U251 CNS 32.8% | PC-3 prostate 27.5% | SK-MEL-5 melanoma 49.1% | UACC-62 melanoma 78.1% | SK-MEL-28 melanoma 88.8%
active: SNB-75 CNS -11% | LOX IMVI melanoma 5.2%

COc1ccc(/C=N/N=C(\C)c2ccc3c(c2)Nc2ccccc2S3)cc1O
active: SK-MEL-5 melanoma -23.5%
inactive: HCT-15 colon 29.8% | HT29 colon 85.3% | SNB-75 CNS 66% | SNB-19 CNS 63.7% | U251 CNS 64.5% | PC-3 prostate 45.4% | UACC-62 melanoma 58.9% | LOX IMVI melanoma 21% | SK-MEL-28 melanoma 60.9%

Brc1ccc(N/N=C/c2c[nH]c3ccccc23)nc1
inactive: HT29 colon 14% | SNB-75 CNS 26.7% | SNB-19 CNS 43.9% | U251 CNS 19.9% | PC-3 prostate 20% | SK-MEL-5 melanoma 51.8% | UACC-62 melanoma 54.8% | SK-MEL-28 melanoma 63.6%
active: HCT-15 colon 8.57% | LOX IMVI melanoma -2.43%

O=C(COc1ccc(NC(=O)Nc2ccc(Cl)cc2)cc1)N=Nc1c(O)[nH]c2ccc([N+](=O)[O-])cc12
inactive: HCT-15 colon 94.1% | HT29 colon 34.8% | SNB-75 CNS 29.9% | SNB-19 CNS 19.1% | PC-3 prostate 46.8% | SK-MEL-5 melanoma 63.1% | UACC-62 melanoma 11.3% | LOX IMVI melanoma 13.9%
active: U251 CNS -67.6% | SK-MEL-28 melanoma -4.38%

CCCn1c(=O)c2[nH]c(-c3ccc(OCc4nc5ccccc5[nH]4)cc3)nc2n(CCC)c1=O
active: U251 CNS 2.91% | LOX IMVI melanoma -2.38%
inactive: HCT-15 colon 63.2% | HT29 colon 61.2% | SNB-75 CNS 34.9% | SNB-19 CNS 37.1% | PC-3 prostate 77.3% | SK-MEL-5 melanoma 44.6% | UACC-62 melanoma 35.5% | SK-MEL-28 melanoma 102%

COc1ccc(/C=C/C(=O)c2ccc(N3CCN(C)CC3)cc2)c(C(F)(F)F)c1
inactive: SNB-75 CNS 97.7% | SNB-19 CNS 54.5% | PC-3 prostate 43.5% | SK-MEL-5 melanoma 36.7% | SK-MEL-28 melanoma 52%
active: HCT-15 colon -68.5% | HT29 colon -52% | U251 CNS 5.33% | UACC-62 melanoma -31.4% | LOX IMVI melanoma -86.4%

COc1ccc(C(=O)Nc2sc3c(c2C#N)CCC(=O)C3)cc1C(F)(F)F
active: HCT-15 colon -69.8% | HT29 colon -31.4% | SNB-75 CNS -15.2% | SNB-19 CNS -5.9% | U251 CNS 3.33% | PC-3 prostate 8.45% | SK-MEL-5 melanoma -92.2% | UACC-62 melanoma -25.5% | LOX IMVI melanoma -15% | SK-MEL-28 melanoma -12.6%

COc1ccccc1NCc1ccc(CO)n1-c1ccc(C)cc1
inactive: HCT-15 colon 96.7% | HT29 colon 102% | SNB-75 CNS 80.2% | SNB-19 CNS 94.9% | U251 CNS 96.1% | PC-3 prostate 80.2% | SK-MEL-5 melanoma 100% | UACC-62 melanoma 83.8% | LOX IMVI melanoma 86.5% | SK-MEL-28 melanoma 106%
